28 compounds from PubChem BioAssay (Tox21) can be followed below.

Where “and” joins values, the source holds several entries; their conditions need not be identical. Equal values may be shown once. Results filed as inconclusive are left out. A call without a number means that no potency is given here. Calls of active or inactive are those of the source. The call rests on the fitted dose curve; in most records, active means well fitted inhibition curve with a large enough effect in the repeat runs; inconclusive means weak or mixed curves; inactive means no such curve, though single readings can be large or run the other way.
Potency means the concentration at half of the fitted maximal effect.

Cytochrome P450 3A4 (Homo sapiens), sequence (P08684 whole entry, looked up): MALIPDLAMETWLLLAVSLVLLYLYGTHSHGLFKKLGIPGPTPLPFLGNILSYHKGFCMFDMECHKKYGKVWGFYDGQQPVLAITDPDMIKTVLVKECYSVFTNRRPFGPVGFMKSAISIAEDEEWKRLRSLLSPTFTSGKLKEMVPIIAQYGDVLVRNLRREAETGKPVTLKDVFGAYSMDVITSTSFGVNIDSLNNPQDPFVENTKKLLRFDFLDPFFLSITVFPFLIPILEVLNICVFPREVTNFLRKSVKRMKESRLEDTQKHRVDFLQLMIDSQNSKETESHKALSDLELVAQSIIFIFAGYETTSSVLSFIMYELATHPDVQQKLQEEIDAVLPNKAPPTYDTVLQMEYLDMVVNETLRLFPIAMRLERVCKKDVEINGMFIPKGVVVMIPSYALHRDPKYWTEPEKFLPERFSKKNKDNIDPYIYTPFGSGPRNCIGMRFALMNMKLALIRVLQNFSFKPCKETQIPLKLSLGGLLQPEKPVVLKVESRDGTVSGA

The target in the assay is Cytochrome P450 3A4 (Homo sapiens) (UniProt P08684). The experiment in a line: Cytochrome P450 Family 3 Subfamily A Member 4 (CYP3A4) small molecule antagonists: luciferase reporter qHTS assay (AID 1671201). Further: nearly all actives have a fitted effect of over 50% in size. The following applies: P450-Glo CYP3A4 enzyme, luciferin luminescence, 1 h; series mostly up to 115 µM. The method, boiled down:
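P450-Glo CYP3A4 system with proluciferin substrate; compounds preincubated 10 min RT with enzyme-substrate mix, then NADPH regeneration added for 1 h RT. Detection reagent 20 min, luminescence read as relative luminescence units.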
Background: In a reporter assay the amount or activity of a reporter protein is the signal.
Take `CC(C)(C)c1ccc(O)c(C(C)(C)C)c1`: the Potency is 35.6 µM (active). With `NC(=Nc1ccccc1)Nc1ccccc1`, the Potency result is “inactive”. For `O=C(O)c1cc(Cl)cc(Cl)c1`, the Potency result is “inactive”. Next, `C=CC(=O)OCCCCCCCC`: “inactive”. Next, `CC(=O)C1=C(C)[C@@H]2C[C@@]3(C1)[C@H](C)CC[C@H]3C2(C)C`: 25.2 µM (active); `Clc1ccc2c(c1)C(N1CCNCC1)=Nc1ccccc1O2`: 7.96 µM (active) and 4.9 µM (active); `Cc1cccc([N+](=O)[O-])c1C(=O)O`: “inactive”.

For the compound `Nc1nc(=S)c2[nH]cnc2[nH]1`, the Potency entry is “inactive”. The entry for `O=c1n(CC2CO2)c(=O)n(CC2CO2)c(=O)n1CC1CO1` (stereo not drawn) is “inactive”; for `COc1ccc(Cc2cnc(N)nc2N)cc1OC` it is “inactive”. On to `Nc1cc(Cl)c(-c2cc(Cl)c(N)cc2Cl)cc1Cl`, for which the Potency is 2 µM (active) and 3.56 µM (active). With `O=Cc1ccc(Cl)cc1`, the Potency result is “inactive”.

Turning to `[Cl][In]([Cl])[Cl]`, the Potency result was “inactive”.

For `CC(C)CCOCc1ccccc1`, the Potency result was “inactive”. `O=Nc1ccc(Nc2ccccc2)cc1`: the Potency is 8.99 µM (active) and 12.6 µM (active). The entry for `CCn1cc(C(=O)O)c(=O)c2cc(F)c(N3CCNC(C)C3)c(F)c21` (stereo not drawn) is “inactive”; for `CCN1CCCC1CNC(=O)c1cc(S(=O)(=O)CC)c(N)cc1OC` (stereo not drawn) it is “inactive”.

Consider `O=C(O)CP(=O)(O)O`, for which the Potency entry is “inactive”.

Regarding `Cc1cccc2n[nH]nc12`, the Potency entry is “inactive”. As to `O=C(O)c1cccc(C(=O)O)c1`, the Potency entry was “inactive”.

Turning to `CC1COC(=O)O1` (stereo not drawn), the Potency entry was “inactive”.

For the compound `CC[C@@H](N)CO`, the Potency entry is “inactive”. `NC(N)=Nc1nc(CSCC/C(N)=N/S(N)(=O)=O)cs1`: the Potency result was “inactive”. The entry for `C#CC(C)(CC)OC(=O)c1ccccc1C(=O)O` (stereo not drawn) is “inactive”; for `CCCCN(CCO)CCCC` it is “inactive”. Next, `Nc1ccc(O)cc1`: 37 µM (active); `CCC(=O)/C=C/C1C(C)=CCCC1(C)C` (stereo not drawn): 71.2 µM (active) and 20 µM (active). For `CC(N)=O`, the Potency entry is “inactive”.
